{
  "source": "PubChem BioAssay",
  "note": "The source made the active and inactive calls.",
  "data": [
    {"experiment": "small-molecule binders of probe aLefty1, primary screen, biochemical, small-molecule microarray, 635/667 nm fluorescence (AID 1153);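 also: score merges spot fluorescence with signal-to-noise ratio from the scanned slide images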", "conditions": "higher = more signal", "values": [
      {"smiles": "C[C@]1(C(=O)O)c2ccccc2C(=O)N(Cc2cc(C(F)(F)F)cc(C(F)(F)F)c2)[C@H]1c1ccc(CO)cc1", "composite z-score": -0.0479},
      {"smiles": "COC(=O)C(CC#Cc1ccc2c(c1)[C@]1(C(=O)N2)[C@H](c2ccc(OCCO)cc2)N2[C@H](c3ccccc3)[C@H](c3ccccc3)OC(=O)[C@H]2[C@@H]1C(N)=O)C(=O)OC", "composite z-score": 0.0319},
      {"smiles": "CN1C(=O)C2C=CC(C(O)c3ccc(I)cc3)N(N(c3ccccc3)c3ccccc3)C2C1=O", "note": "(configuration not stated)", "composite z-score": 0.193},
      {"smiles": "COc1ccc([Si](C)(C)[C@@H]2[C@@H](CC(=O)N(CCO)Cc3ccccc3)O[C@]3(C(=O)N(Cc4cccc(I)c4)c4ccccc43)[C@H]2C)cc1", "composite z-score": 0.0464},
      {"smiles": "COc1ccc([Si](C)(C)[C@H]2[C@H](CC(=O)N3CCC[C@H]3CO)O[C@@]3(C(=O)N(Cc4cccc(N5CCCCC5=O)c4)c4ccccc43)[C@@H]2C)cc1", "composite z-score": 0.0799},
      {"smiles": "O=C1C2C=CC(C(O)C3CCCCC3)N(Nc3ccccc3F)C2C(=O)N1c1ccccc1", "note": "(configuration not stated)", "composite z-score": 0.483},
      {"smiles": "C=C(COC)/C(=C/C[C@@H](OC(C)=O)c1cccc(OCCO)c1)c1cnc2ccccc2c1", "composite z-score": 0.106},
      {"smiles": "COC(=O)C1=CC(c2ccc(CO)cc2)=CC(C2CC2)N(Cc2cc3c(cc2Br)OCO3)C=C1C(=O)OC", "note": "(configuration not stated)", "composite z-score": 0.3},
      {"smiles": "O=C/C=C/c1ccc(-c2ccccc2)cc1", "composite z-score": -0.0186},
      {"smiles": "COc1ccc(C(O)C2C=CC3C(=O)N(C)C(=O)C3N2Nc2ccccc2)cc1", "note": "(configuration not stated)", "composite z-score": 0.211},
      {"smiles": "COCCOC(=O)N1C(=O)[C@@]2(c3cc(C#CCNC(N)=O)ccc31)[C@H](c1ccccc1OCCO)N1[C@H](c3ccccc3)[C@H](c3ccccc3)OC(=O)[C@H]1[C@@H]2C(=O)N1CCCCCCC1", "composite z-score": 0.359},
      {"smiles": "CC1C2C(CCCO)=CC(C3C(=O)N(C(N)=O)C(=O)C23)N1Cc1cccc(OC(F)(F)F)c1", "note": "(configuration not stated)", "composite z-score": 0.0982},
      {"smiles": "CCCC=C(CCC)[C@@H](NC(=O)c1ccc(C(=O)OC)cc1)c1ccc(C(=O)OC)cc1", "composite z-score": 0.211},
      {"smiles": "COc1ccc(C#Cc2ccc3c(c2)[C@]2(C(=O)N3)[C@H](c3ccccc3OCCO)N3[C@H](c4ccccc4)[C@H](c4ccccc4)OC(=O)[C@H]3[C@@H]2C(=O)NC[C@H](O)c2ccccc2)cc1", "composite z-score": 0.0147},
      {"smiles": "C=C(C(=O)CC[C@@H](OC(=O)c1ccccc1-c1ccccc1C(=O)O)c1cccc(OCCO)c1)C(C)C", "composite z-score": 0.262},
      {"smiles": "C[C@]1(C(=O)NC2CC2)c2ccccc2C(=O)N(Cc2cc(F)cc(C(F)(F)F)c2)[C@H]1c1ccc(CO)cc1", "composite z-score": -0.351},
      {"smiles": "C=C(COC)C(=O)CC[C@H](OC(C)=O)c1ccccc1OCCO", "composite z-score": -0.176},
      {"smiles": "CCOC(=O)C[C@H]1[C@H](OC(=O)Cc2ccc3c(c2)OCO3)[C@@H](NC(=O)CC(C)C)c2cc(OCCCO)ccc2N1C(=O)c1ccc2ccccc2n1", "composite z-score": 0.0004},
      {"smiles": "O=C1C[C@@](C(=O)NCC(F)(F)F)(c2ccc([N+](=O)[O-])cc2)[C@@H](c2ccc(CO)cc2I)N1CC12CC3CC(CC(C3)C1)C2", "composite z-score": 0.383},
      {"smiles": "COc1cc(CO)cc(I)c1O[C@H]1C=C(C(=O)NCCO)C[C@@H](N(CCN2CCOCC2)C(=O)C2CCCO2)[C@@H]1O", "note": "(some centres not stated)", "composite z-score": -0.245},
      {"smiles": "O=C1C2C=CC(C(O)C(c3ccccc3)c3ccccc3)N(Nc3ccccc3F)C2C(=O)N1c1ccccc1", "note": "(configuration not stated)", "composite z-score": 0.235},
      {"smiles": "COC(=O)C[C@H]1O[C@]2(C(=O)N(C)c3ccccc32)[C@@H](C)[C@@H]1[Si](C)(C)c1ccccc1", "composite z-score": 0.151},
      {"smiles": "CC(C)(C)OC(=O)CC[C@]1(C(=O)N2CCOCC2)COC(c2ccc(OCCCO)cc2)=N1", "composite z-score": 0.0429},
      {"smiles": "C=C(CC1([C@@H](NP(=O)(c2ccccc2)c2ccccc2)[C@H]2C[C@@H]2CCCC)CC1)c1cccc(OC)c1", "composite z-score": 0.494},
      {"smiles": "COc1ccc(C(=O)Nc2cccc(CN3C(=O)[C@]4(O[C@H](CC(=O)N(CCO)Cc5ccccc5)[C@@H]([Si](C)(C)c5ccc(OC)cc5)[C@@H]4C)c4ccccc43)c2)cc1", "composite z-score": 0.0892},
      {"smiles": "CC[C@@H](O[Si](C#C[Si](C(C)C)(C(C)C)C(C)C)(C(C)C)C(C)C)c1cn([C@H](CO)Cc2ccccc2)nn1", "composite z-score": -0.0094}
    ]},
    {"experiment": "PSAC antagonists in infected red cells, primary screen, cell-based, P. falciparum Indochina, OD700, 1 h (AID 1154)", "conditions": "P. falciparum Indochina infected RBC osmotic lysis, higher = more signal, called active from +8 up or from −8 down", "values": [
      {"smiles": "COc1cc(Cc2cc3c(c(-c4ccccc4)n2)[Si](C(C)C)(C(C)C)OC3)cc(OC)c1OC", "z-score": "1.62 (inactive)"},
      {"smiles": "COCCOC(=O)N1C(=O)[C@@]2(c3cc(C#CCC(C(=O)OC)C(=O)OC)ccc31)[C@H](C(N)=O)[C@H]1C(=O)O[C@H](c3ccccc3)[C@H](c3ccccc3)N1[C@@H]2c1ccccc1OCCO", "z-score": "8.08 (active)"},
      {"smiles": "C[C@@]1([C@@H](NS(=O)(=O)c2cccc3cccnc23)c2ccc(-c3ccccc3)cc2)C[C@H]1C1CCCCC1", "z-score": "0.668 (inactive)"},
      {"smiles": "C=C(C(=O)CC[C@@H](OC(=O)c1ccccc1-c1ccccc1C(=O)O)c1ccc(CO)o1)C(C)C", "z-score": "0.897 (inactive)"},
      {"smiles": "CCOC(=O)C1=CCC(c2cccn2C(=O)OC(C)(C)C)N(S(=O)(=O)c2ccc(C)cc2)C1", "note": "(configuration not stated)", "z-score": "7.3 (inactive)"},
      {"smiles": "O=C1N(Cc2ccccc2)c2ccccc2C[C@@]12N=C(c1ccc(OCCCO)cc1)O[C@H]2c1ccccc1", "z-score": "10.8 (active)"},
      {"smiles": "Cc1ccc(S[C@]2(C(=O)NC3CC3)CC(=O)N(C3Cc4ccccc4C3)[C@@H]2c2ccc(CO)cc2I)cc1", "z-score": "5.18 (inactive)"},
      {"smiles": "CCc1cccc(NC(=O)O[C@H]2[C@H](OC(=O)Nc3ccccc3-c3ccccc3)[C@H](OC(=O)Nc3ccccc3-c3ccccc3)[C@@H](OC)O[C@@H]2CO)c1", "z-score": "3.88 (inactive)"},
      {"smiles": "CC(C)C[C@H]1NC(=O)CNC(=O)[C@@]23C(=O)N[C@@H](Cc4ccccc4)C2[C@H](C)[C@@]2(C)O[C@H]2C3/C=C/C/C=C\\CNC1=O", "note": "(some centres not stated)", "z-score": "0.392 (inactive)"},
      {"smiles": "C=C(/C=C\\CNS(=O)(=O)c1ccc(C)cc1)[C@H](O)[C@H]1CCCN1S(=O)(=O)c1ccccc1[N+](=O)[O-]", "z-score": "12.1 (active)"},
      {"smiles": "C[C@]1(C(=O)O)c2ccccc2C(=O)N(Cc2cc(C(F)(F)F)cc(C(F)(F)F)c2)[C@H]1c1ccc(CO)cc1", "z-score": "1.8 (inactive)"},
      {"smiles": "COC(=O)C(CC#Cc1ccc2c(c1)[C@]1(C(=O)N2)[C@H](c2ccc(OCCO)cc2)N2[C@H](c3ccccc3)[C@H](c3ccccc3)OC(=O)[C@H]2[C@@H]1C(N)=O)C(=O)OC", "z-score": "3.9 (inactive)"},
      {"smiles": "CN1C(=O)C2C=CC(C(O)c3ccc(I)cc3)N(N(c3ccccc3)c3ccccc3)C2C1=O", "note": "(configuration not stated)", "z-score": "3.99 (inactive)"},
      {"smiles": "COc1ccc([Si](C)(C)[C@@H]2[C@@H](CC(=O)N(CCO)Cc3ccccc3)O[C@]3(C(=O)N(Cc4cccc(I)c4)c4ccccc43)[C@H]2C)cc1", "z-score": "4.63 (inactive)"},
      {"smiles": "COc1ccc([Si](C)(C)[C@H]2[C@H](CC(=O)N3CCC[C@H]3CO)O[C@@]3(C(=O)N(Cc4cccc(N5CCCCC5=O)c4)c4ccccc43)[C@@H]2C)cc1", "z-score": "4.11 (inactive)"},
      {"smiles": "O=C1C2C=CC(C(O)C3CCCCC3)N(Nc3ccccc3F)C2C(=O)N1c1ccccc1", "note": "(configuration not stated)", "z-score": "1.11 (inactive)"},
      {"smiles": "C=C(COC)/C(=C/C[C@@H](OC(C)=O)c1cccc(OCCO)c1)c1cnc2ccccc2c1", "z-score": "22.7 (active)"},
      {"smiles": "COC(=O)C1=CC(c2ccc(CO)cc2)=CC(C2CC2)N(Cc2cc3c(cc2Br)OCO3)C=C1C(=O)OC", "note": "(configuration not stated)", "z-score": "10.6 (active)"},
      {"smiles": "O=C/C=C/c1ccc(-c2ccccc2)cc1", "z-score": "2.39 (inactive)"},
      {"smiles": "COc1ccc(C(O)C2C=CC3C(=O)N(C)C(=O)C3N2Nc2ccccc2)cc1", "note": "(configuration not stated)", "z-score": "0.929 (inactive)"},
      {"smiles": "COCCOC(=O)N1C(=O)[C@@]2(c3cc(C#CCNC(N)=O)ccc31)[C@H](c1ccccc1OCCO)N1[C@H](c3ccccc3)[C@H](c3ccccc3)OC(=O)[C@H]1[C@@H]2C(=O)N1CCCCCCC1", "z-score": "1.21 (inactive)"},
      {"smiles": "CC1C2C(CCCO)=CC(C3C(=O)N(C(N)=O)C(=O)C23)N1Cc1cccc(OC(F)(F)F)c1", "note": "(configuration not stated)", "z-score": "0.376 (inactive)"},
      {"smiles": "CCCC=C(CCC)[C@@H](NC(=O)c1ccc(C(=O)OC)cc1)c1ccc(C(=O)OC)cc1", "z-score": "0.67 (inactive)"},
      {"smiles": "COc1ccc(C#Cc2ccc3c(c2)[C@]2(C(=O)N3)[C@H](c3ccccc3OCCO)N3[C@H](c4ccccc4)[C@H](c4ccccc4)OC(=O)[C@H]3[C@@H]2C(=O)NC[C@H](O)c2ccccc2)cc1", "z-score": "1.71 (inactive)"},
      {"smiles": "C=C(C(=O)CC[C@@H](OC(=O)c1ccccc1-c1ccccc1C(=O)O)c1cccc(OCCO)c1)C(C)C", "z-score": "4.83 (inactive)"},
      {"smiles": "C[C@]1(C(=O)NC2CC2)c2ccccc2C(=O)N(Cc2cc(F)cc(C(F)(F)F)c2)[C@H]1c1ccc(CO)cc1", "z-score": "3.02 (inactive)"},
      {"smiles": "C=C(COC)C(=O)CC[C@H](OC(C)=O)c1ccccc1OCCO", "z-score": "1.91 (inactive)"},
      {"smiles": "CCOC(=O)C[C@H]1[C@H](OC(=O)Cc2ccc3c(c2)OCO3)[C@@H](NC(=O)CC(C)C)c2cc(OCCCO)ccc2N1C(=O)c1ccc2ccccc2n1", "z-score": "2.75 (inactive)"},
      {"smiles": "O=C1C[C@@](C(=O)NCC(F)(F)F)(c2ccc([N+](=O)[O-])cc2)[C@@H](c2ccc(CO)cc2I)N1CC12CC3CC(CC(C3)C1)C2", "z-score": "22.4 (active)"},
      {"smiles": "COc1cc(CO)cc(I)c1O[C@H]1C=C(C(=O)NCCO)C[C@@H](N(CCN2CCOCC2)C(=O)C2CCCO2)[C@@H]1O", "note": "(some centres not stated)", "z-score": "0.961 (inactive)"},
      {"smiles": "O=C1C2C=CC(C(O)C(c3ccccc3)c3ccccc3)N(Nc3ccccc3F)C2C(=O)N1c1ccccc1", "note": "(configuration not stated)", "z-score": "2.23 (inactive)"},
      {"smiles": "COC(=O)C[C@H]1O[C@]2(C(=O)N(C)c3ccccc32)[C@@H](C)[C@@H]1[Si](C)(C)c1ccccc1", "z-score": "1.48 (inactive)"},
      {"smiles": "CC(C)(C)OC(=O)CC[C@]1(C(=O)N2CCOCC2)COC(c2ccc(OCCCO)cc2)=N1", "z-score": "20.8 (active)"},
      {"smiles": "C=C(CC1([C@@H](NP(=O)(c2ccccc2)c2ccccc2)[C@H]2C[C@@H]2CCCC)CC1)c1cccc(OC)c1", "z-score": "2.33 (inactive)"},
      {"smiles": "COc1ccc(C(=O)Nc2cccc(CN3C(=O)[C@]4(O[C@H](CC(=O)N(CCO)Cc5ccccc5)[C@@H]([Si](C)(C)c5ccc(OC)cc5)[C@@H]4C)c4ccccc43)c2)cc1", "z-score": "4.41 (inactive)"},
      {"smiles": "CC[C@@H](O[Si](C#C[Si](C(C)C)(C(C)C)C(C)C)(C(C)C)C(C)C)c1cn([C@H](CO)Cc2ccccc2)nn1", "z-score": "0.355 (inactive)"}
    ]}
  ]
}
